What follows are compounds tested on XIP peptide (Xip251-270) binding (assay: small-molecule binders of XIP peptide, primary screen, biochemical, small-molecule microarray, fluorescence 635/667 nm, 0.1 µg/mL protein (AID 1182)). Details: fluorescent protein binding, 635 nm, higher = more signal, called active from +8 up or from −8 down.

Composite z-score, inactive:
O=C1OCCC=C[C@H]2OC34C=CCN(Cn5nnc6ccccc65)C(=O)[C@H]3N(CCCCCCO)C(=O)[C@@H]4C12 (stereo not given in full) 1.62
O=C1C[C@@](C(=O)NCCN2CCOCC2)(c2ccc([N+](=O)[O-])cc2)[C@@H](c2ccc(CO)cc2I)N1C1CCCCC1 -0.026
NC(=O)N1C(=O)C2C(C1=O)C1C=C(CCCO)C2C(c2cccs2)N1Cc1cccc(OC(F)(F)F)c1 (stereo not given) 1.07
C=C(/C(=C/C[C@H](OC(C)=O)c1ccccc1OCCO)c1cc(C(=O)OC)ccc1OC)C(C)C -0.2
CCCC[C@@H](O)C1=C(COc2ccccc2)C[C@H]2C(=O)N(C)C(=O)[C@H]2[C@H]1CO -0.35
O=C1NC(=O)C2C1C=CC(C(O)c1cccc3ccccc13)N2Nc1ccc(Cl)cc1Cl (stereo not given) 1.46
COc1ccc(-c2cc3c(c(CCc4ccccc4)n2)[Si](C(C)C)(C(C)C)OC3)cn1 -0.406
COC(=O)[C@@]1(Cc2ccc(F)cc2)[C@H]2c3cc(C(=O)N4CCCC4)n(CCc4ccc(O)c(O)c4)c3C[C@H]2CN1C(=O)c1ccccc1 1.19
CC1=C[C@@]2(CO)C(=O)[C@]3(CO3)[C@@H]1[C@H]1[C@]2(C)C=C(CO)C(=O)[C@]12CO2 0.188
O=C(NCC(F)(F)F)[C@@H]1c2ccccc2C(=O)N(Cc2ccc(OC(F)(F)F)cc2)[C@H]1c1ccc(CO)cc1 0.21
COC(=O)Cn1c(C(=O)N(C)C)cc2c1C[C@H]1CN(C(=O)c3ccccc3)[C@@](Cc3ccc(F)cc3)(C(=O)OC)[C@@H]21 1.69
COc1ccc([Si](C)(C)[C@H]2[C@H](CC(=O)N(CCO)Cc3ccccc3)O[C@@]3(C(=O)N(Cc4cccc(N5CCOC5=O)c4)c4ccccc43)[C@@H]2C)cc1 0.114
COCCCNC(=O)[C@]1(CCS(=O)(=O)c2ccccc2)N=C(c2ccc(OCCCO)cc2)O[C@@H]1c1ccccc1CN=[N+]=[N-] 1.51
[N-]=[N+]=Nc1ccccc1C[C@]1(C(N)=O)N=C(c2ccc(OCCCO)cc2)O[C@H]1c1ccccc1N=[N+]=[N-] 0.635
C#CCN([C@@H](Cc1ccc(O)cc1)C(=O)OC)[C@@H](/C=C/C1CC1)[C@H](O)Cc1ccccc1 -0.297
CN(C)c1ccc(C(O)C2C=CC3C(=O)N(c4ccccc4)C(=O)C3N2Nc2ccc([N+](=O)[O-])cc2)cc1 (stereo not given) -0.0383
NCCCCCCNC(=O)[C@@H]1C[C@@H]2C(=O)N[C@@H](CCCCN)C(=O)N2[C@@H]1c1cccc(OCCO)c1 1.7
CCOC(=O)C1=CC[C@@H](c2ccc(OCc3ccccc3)c(OC)c2)N(S(=O)(=O)c2ccc(C)cc2)[C@H]1c1ccc(SC)cc1 0.56
COC(=O)[C@@]1(Cc2ccccc2)[C@H]2c3cc(C(=O)N(C)C)n(Cc4c(CO)[nH]cc(C)c4=O)c3C[C@H]2CN1C(=O)c1ccccc1 0.278
CN1C(=O)C2C=CC(C(O)COCc3ccccc3)N(N(c3ccccc3)c3ccccc3)C2C1=O (stereo not given) 0.441
CCC[C@@H]1C[C@@]1(CCC)[C@@H](NC(=O)OCc1ccccc1)c1ccc(-c2ccccc2)cc1 -0.384
COCCOC(=O)N1C(=O)[C@@]2(c3cc(C#CC4=CCCCC4)ccc31)[C@H](c1ccc(OCCO)cc1)N1[C@H](c3ccccc3)[C@H](c3ccccc3)OC(=O)[C@H]1[C@@H]2C(=O)NC[C@H](O)c1ccccc1 0.575
C=C(CCCC)/C(=C/C[C@@H](OC(=O)c1ccncc1)c1ccccc1OCCO)c1cnc2ccccc2c1 0.0648
CC1CC/C=C\[C@H]2OC34C=CCN(C(C)C)C(=O)[C@H]3N(CCCCCCO)C(=O)[C@@H]4C2C(=O)O1 (stereo not given in full) 0.565
O=C1C2C=CC(C(O)c3ccc(Br)cc3)N(Nc3ccccc3F)C2C(=O)N1c1ccccc1 (stereo not given) 0.197
COC(=O)[C@@]1(Cc2ccc(OC)cc2)[C@H]2c3cc(C(=O)N4CCCC4)n(Cc4cccc5ccccc45)c3C[C@H]2CN1C(=O)c1ccccc1 0.0014
CCOC(=O)C1CCCCN1 (stereo not given) -0.679
COc1ccc([Si](C)(C)[C@H]2[C@H](CCn3cc([C@H](O)c4ccccc4)nn3)O[C@@]3(C(=O)N(Cc4ccc(N5C(=O)c6cccc7cccc5c67)cc4)c4ccccc43)[C@@H]2C)cc1 0.784
[N-]=[N+]=NCc1ccccc1C[C@@]1(C(=O)N2CCOCC2)N=C(c2ccc(OCCCO)cc2)O[C@@H]1c1ccccc1 0.761
COC(=O)C(CC#Cc1ccc2c(c1)[C@]1(C(=O)N2)[C@H](C(=O)N2CCN(c3ncccn3)CC2)[C@H]2C(=O)O[C@H](c3ccccc3)[C@H](c3ccccc3)N2[C@@H]1c1ccc(OCCO)cc1)C(=O)OC 1.22
[N-]=[N+]=Nc1ccccc1[C@@H]1OC(c2ccc(OCCCO)cc2)=N[C@]1(Cc1ccccc1)C(=O)NCC(O)CO (stereo not given in full) 2.53
CCCC[C@@H]1C[C@H]1[C@@H](NC(=O)c1cccs1)c1ccc(C(F)(F)F)cc1 -0.011
COC(=O)[C@@]1(Cc2ccc(OC)cc2)[C@H]2c3cc(C(=O)N(C)C)n(CCO)c3C[C@H]2CN1C(=O)c1ccccc1 -0.509
CCOC(=O)C[C@H]1[C@H](OC(=O)Cc2ccc3c(c2)OCO3)[C@@H](NC(=O)CC(C)C)c2cc(OCCCO)ccc2N1C(=O)Cc1ccc(OC)cc1 -0.107
O=C1NC(=O)C2C1C=CC(C(O)c1ccco1)N2Nc1ccccn1 (stereo not given) -0.409

— PubChem BioAssay
